The values that follow come from PubChem BioAssay.

For assay [1], the system named is Plasmodium falciparum Sir2 (PF13_0152, Sir2A). Kind of assay: Plasmodium falciparum Sir2A binding compounds – biochemical, small-molecule microarray, 635 nm fluorescence, primary screen (AID 1098).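 Further: score merges spot fluorescence intensity with its signal-to-noise ratio.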 To be noted: fluorescence 635 nm, higher = more signal.
Assay [2] in a line: probe aDKK1 binding to arrayed compounds – biochemical, biotinylated probe, 635/667 nm fluorescence, primary screen (AID 1099).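 Further: score merges 667nm spot fluorescence with signal to noise across triplicate slides; reference of the scale not given here.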 Conditions: small-molecule microarray, higher = more signal.
Assay [3] can be described thus: probe aCHRDL2 binding to arrayed compounds – biochemical, biotinylated probe, 635/667 nm fluorescence, primary screen (AID 1100). Conditions: small-molecule microarray, higher = more signal.
A short description of assay [4]: change in splice reporter luminescence, either direction, cell-based, HEK293, spliceosome inhibition project, primary screen (AID 1101).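 Further: HEK293 cells carrying a splicing-competent luciferase reporter gene; test concentration not given here.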 To be noted: HEK293 splicing luciferase reporter, 24 h, higher = more signal, called active from +8 up or from −8 down. (In general: A reporter such as luciferase makes a cellular process visible.)
Assay [5] deals with Fibroblast growth factor 10 (Homo sapiens) (UniProt O15520). Kind of assay: compounds binding fibroblast growth factor 10 – biochemical, small-molecule microarray, 635 nm fluorescence, primary screen (AID 1102). To be noted: FGF10 binding, fluorescence 635 nm, higher = more signal.
Assay [6] has as its system glycogen synthase kinase-3 (GSK3A per assay name; protocol says GSK3B). Put plainly: compounds binding glycogen synthase kinase-3 – biochemical, small-molecule microarray, 635 nm fluorescence, GSK3A, primary screen (AID 1103). Further: the record names both GSK3A and GSK3B. To be noted: fluorescence 635 nm, higher = more signal.
The target in assay [7] is Epidermal growth factor receptor (Homo sapiens) (UniProt P00533). Put plainly: compounds binding epidermal growth factor receptor – biochemical, small-molecule microarray, 635 nm fluorescence, primary screen (AID 1104).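 Further: score merges 667 nm emission intensity with spot signal to noise over triplicate slides.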 To be noted: EGFR binding, higher = more signal.
Assay [8] concerns the target Follistatin-related protein 3 (Homo sapiens) (UniProt O95633). Put plainly: compounds binding follistatin-related protein 3 – biochemical, small-molecule microarray, 635 nm fluorescence, primary screen (AID 1105).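 Further: score merges emission near 667 nm and signal to noise per printed spot across three slides.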 To be noted: FSTL3 binding, higher = more signal.
Assay [9] concerns the target Dickkopf-related protein 1 (Homo sapiens) (UniProt O94907). Put plainly: small molecules binding DKK1 protein – biochemical, small-molecule microarray, 635 nm fluorescence scan, primary screen (AID 1106).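 Further: score merges emission near 667 nm with signal to noise over three replicate slides.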 Conditions: higher = more signal.
The subject of assay [10] is Inhibin beta A chain (activin A). Put plainly: small molecules binding activin A – biochemical, small-molecule microarray, 635 nm fluorescence scan, primary screen (AID 1107).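 Further: mouse activin A protein probed at 4.33 µg/mL on printed slides; score merges bound-protein fluorescence near 667 nm with spot signal-to-noise.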 To be noted: INHBA, higher = more signal.

Structures are written as SMILES. The source made the active and inactive calls.

Epidermal growth factor receptor (Homo sapiens), sequence (P00533 whole entry, looked up): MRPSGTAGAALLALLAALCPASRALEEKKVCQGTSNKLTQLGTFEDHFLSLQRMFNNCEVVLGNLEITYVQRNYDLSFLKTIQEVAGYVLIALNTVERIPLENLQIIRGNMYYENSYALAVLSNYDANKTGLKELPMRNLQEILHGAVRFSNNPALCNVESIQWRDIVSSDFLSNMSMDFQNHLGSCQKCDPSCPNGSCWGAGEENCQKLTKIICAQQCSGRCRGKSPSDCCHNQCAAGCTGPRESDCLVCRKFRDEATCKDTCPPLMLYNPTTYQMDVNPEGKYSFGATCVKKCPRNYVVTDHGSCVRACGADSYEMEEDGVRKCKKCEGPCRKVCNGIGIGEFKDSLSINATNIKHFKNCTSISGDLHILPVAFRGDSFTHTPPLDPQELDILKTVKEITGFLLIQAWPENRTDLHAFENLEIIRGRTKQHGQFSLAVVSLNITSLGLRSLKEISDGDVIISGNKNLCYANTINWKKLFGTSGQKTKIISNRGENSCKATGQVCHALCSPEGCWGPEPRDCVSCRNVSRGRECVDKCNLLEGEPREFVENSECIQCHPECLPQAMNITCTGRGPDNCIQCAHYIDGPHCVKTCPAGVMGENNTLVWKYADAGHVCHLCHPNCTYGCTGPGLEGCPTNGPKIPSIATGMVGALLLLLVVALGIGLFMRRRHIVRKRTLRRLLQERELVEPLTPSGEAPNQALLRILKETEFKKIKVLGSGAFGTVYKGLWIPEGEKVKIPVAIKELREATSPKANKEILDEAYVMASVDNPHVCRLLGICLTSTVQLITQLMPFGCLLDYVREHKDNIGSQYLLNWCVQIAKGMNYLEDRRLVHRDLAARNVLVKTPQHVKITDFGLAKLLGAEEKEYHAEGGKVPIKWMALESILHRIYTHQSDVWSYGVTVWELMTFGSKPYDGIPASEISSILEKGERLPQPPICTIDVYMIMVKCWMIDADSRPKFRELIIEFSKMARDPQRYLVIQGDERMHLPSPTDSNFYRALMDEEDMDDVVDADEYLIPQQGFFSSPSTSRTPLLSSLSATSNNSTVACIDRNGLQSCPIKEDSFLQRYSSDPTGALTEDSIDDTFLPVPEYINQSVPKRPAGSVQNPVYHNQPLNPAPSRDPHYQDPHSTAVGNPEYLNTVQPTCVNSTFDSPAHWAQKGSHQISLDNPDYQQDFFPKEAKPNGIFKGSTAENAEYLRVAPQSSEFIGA
Follistatin-related protein 3 (Homo sapiens), sequence (O95633 whole entry, looked up): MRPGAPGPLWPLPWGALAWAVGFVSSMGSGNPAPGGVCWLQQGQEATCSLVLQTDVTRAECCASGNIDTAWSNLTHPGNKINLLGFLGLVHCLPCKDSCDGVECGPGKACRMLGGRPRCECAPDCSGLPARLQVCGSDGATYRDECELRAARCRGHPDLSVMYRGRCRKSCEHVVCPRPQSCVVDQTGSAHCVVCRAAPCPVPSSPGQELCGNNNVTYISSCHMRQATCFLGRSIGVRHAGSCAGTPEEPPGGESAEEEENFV
Dickkopf-related protein 1 (Homo sapiens), sequence (O94907 whole entry, looked up): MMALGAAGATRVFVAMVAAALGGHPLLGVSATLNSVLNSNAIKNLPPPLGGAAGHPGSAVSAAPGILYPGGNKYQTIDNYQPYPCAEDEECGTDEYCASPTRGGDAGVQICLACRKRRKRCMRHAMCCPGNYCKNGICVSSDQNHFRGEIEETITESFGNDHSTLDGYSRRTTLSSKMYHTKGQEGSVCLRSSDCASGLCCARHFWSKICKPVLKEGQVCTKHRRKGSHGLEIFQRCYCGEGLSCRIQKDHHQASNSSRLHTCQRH
Fibroblast growth factor 10 (Homo sapiens), sequence (O15520 whole entry, looked up): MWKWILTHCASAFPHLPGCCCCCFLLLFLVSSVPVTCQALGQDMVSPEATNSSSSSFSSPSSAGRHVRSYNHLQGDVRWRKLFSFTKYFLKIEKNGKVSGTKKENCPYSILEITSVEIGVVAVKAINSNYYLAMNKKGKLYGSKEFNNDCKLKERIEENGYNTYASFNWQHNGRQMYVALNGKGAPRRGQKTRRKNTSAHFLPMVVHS

As for `CCOC(=O)C1=CC[C@@H](c2ccc(OCc3ccccc3)c(OC)c2)N(S(=O)(=O)c2ccc(C)cc2)[C@H]1c1ccc(SC)cc1`, the composite z-score came out at 1.26 in assay [1]; 0.842 in assay [2]; 1.04 in assay [3]; 1.1 in assay [5]; 0.587 in assay [6]; 0.838 in assay [7]. For the same molecule, the figures for the composite z-score in assay [8], in assay [9] and in assay [10] were 1.12, 0.174 and 0.994, respectively. The z-score in assay [4] is 0.236 (inactive).
In the case of `COC(=O)[C@@]1(Cc2ccc(F)cc2)[C@H]2c3cc(C(=O)N(C)C)n(Cc4cc(F)cc5c4OCOC5)c3C[C@H]2CN1C(=O)c1ccccc1`, the composite z-score in assay [1] worked out at 0.743; in assay [2] it was 1.25; in [3] it was 1.25; in [5], 0.87; in [6], 0.427; in assay [7], 0.105. Moreover, the composite z-score in assay [8] is 0.913; in [9] it was -0.171; in assay [10] it was 0.677. Further, in assay [4], the z-score was -1.26 (inactive).
With `C=C(/C(=C/C[C@H](OC(C)=O)c1cccc(OCCO)c1)c1cnc2ccccc2c1)C(C)C`, the composite z-score in [1] was -0.96; in assay [2] it was -0.104; in assay [3] it was -0.105; in [5], 0.904; in [6], 0.324; in assay [7] it was 0.705. Further, the composite z-score came out at 1.49 in [8], 0.783 in [9] and 1.98 in assay [10]. In assay [4], the z-score is -0.236 (inactive).
Take `[N-]=[N+]=NCc1ccccc1[C@H]1OC(c2ccc(OCCCO)cc2)=N[C@@]1(CCS(=O)(=O)c1ccccc1)C(=O)NCC(O)CO` (stereo not given in full): the composite z-score in [1] was 1.54; in [2] it was 0.658; in assay [3], 1.18; in assay [5], 1.32; in assay [6], 0.752; in [7] it was -0.0986. Further, the composite z-score in assay [8] was 0.264; in assay [9], -0.0898; in assay [10], 0.501. Also, in assay [4], the z-score is 0.542 (inactive).
On to `CN(C)C(=O)[C@@]1(CCS(=O)(=O)c2ccccc2)N=C(c2ccc(OCCCO)cc2)O[C@H]1c1ccccc1`, for which the composite z-score in assay [1] is 1.32; in assay [2], 0.415; in assay [3], 0.854; in assay [5] it was 0.961; in assay [6], 1.29; in assay [7] it was -0.806. Besides, the values for the composite z-score in assay [8], in assay [9] and in [10] were 0.455, -0.94 and 0.54, respectively. For the same molecule, in assay [4], the z-score is 2.27 (inactive).
As to `COc1ccc(NC(=O)O[C@H]2[C@H](OC(=O)Nc3ccccc3)[C@H](OC(=O)Nc3ccccc3)[C@@H](OC)O[C@@H]2CO)cc1`, the composite z-score in assay [1] was 1.58; in [2], 0.891; in assay [3], 0.816; in assay [5], 1.27; in assay [6], 1.07; in assay [7], -0.171. Further, the composite z-score in assay [8] was 0.806; in assay [9], 0.426; in assay [10] it was 0.593. Further, the z-score in [4] was -0.0162 (inactive).
Turning to `COCCOC(=O)N1C(=O)[C@@]2(c3cc(C#CC4=CCCCC4)ccc31)[C@H](c1ccccc1OCCO)N1[C@H](c3ccccc3)[C@H](c3ccccc3)OC(=O)[C@H]1[C@@H]2C(=O)Nc1nc2ccccc2s1`, the composite z-score was 1.09 in assay [1]; -0.148 in [2]; -0.226 in assay [3]; 1.08 in [5]; 0.69 in assay [6]; 0.416 in assay [7]. The composite z-score amounted to 0.981 in assay [8], 0.506 in assay [9] and 0.936 in [10]. In addition, the z-score in assay [4] was -1.62 (inactive).
In the case of `C=CC[C@@]1(C(=O)N2CCOCC2)N=C(c2ccc(OCCCO)cc2)O[C@@H]1c1ccccc1CN=[N+]=[N-]`, the composite z-score in assay [1] stood at 0.706; in assay [2], 0.906; in assay [3], 1.18; in assay [5], 1.48; in assay [6], 1.32; in [7], 0.749. The composite z-score was determined as 1.05 in [8], 0.472 in assay [9] and 1.34 in assay [10]. In addition, in assay [4], the z-score is 1.02 (inactive).
Consider `COc1ccc(-c2cc3c(c(CCc4ccccc4)n2)[Si](C(C)C)(C(C)C)OC3)cn1`, for which the composite z-score in assay [1] is -0.311; in assay [2] it was -0.128; in assay [3], -0.185; in [5], -0.121; in assay [6], -0.926; in assay [7] it was 0.168. For the same molecule, the values for the composite z-score in assay [8], in [9] and in assay [10] were 0.282, 0.0275 and 0.529, respectively. The z-score in assay [4] was -0.0496 (inactive).
In the case of `[N-]=[N+]=NCc1ccccc1C[C@]1(C(N)=O)N=C(c2ccc(OCCCO)cc2)O[C@H]1c1ccccc1`, the composite z-score in assay [1] was 1; in assay [2], 0.774; in [3], 0.827; in [5], 0.703; in assay [6] it was 0.854; in assay [7] it was -1.17. The composite z-score was -0.188 in assay [8], -1.14 in [9] and -0.0778 in assay [10]. Moreover, the z-score in assay [4] is -0.0612 (inactive).
As for `O=C1N(Cc2ccccc2)Cc2ccccc2[C@@H]2OC(c3ccc(OCCCO)cc3)=N[C@]12CCS(=O)(=O)c1ccccc1`, the composite z-score in [1] was 0.596; in assay [2], -0.0422; in assay [3], 1.05; in assay [5], 1.04; in assay [6], 0.309; in assay [7], 0.607. For the same molecule, the composite z-score in assay [8] is 0.291; in assay [9], -0.222; in [10], 0.772. Further, the z-score in assay [4] is 0.0631 (inactive).
`CN1C(=O)C2C=CC(C(O)c3cccc4ccccc34)N(N3CCCCC3)C2C1=O` (stereo not given): the composite z-score in assay [1] is 1.52; in assay [2], 1.11; in assay [3], 1.21; in assay [5], 0.595; in assay [6], 1.31; in assay [7], 0.396. Also, the composite z-score in assay [8] was found to be 1.09; in [9], 0.353; in assay [10] it was 0.784. Besides, the z-score in [4] was 1.81 (inactive).
Turning to `CC(=O)NCCCC[C@@H]1NC(=O)[C@@H]2C[C@H](C(=O)NCCCC[N+](C)(C)C)[C@H](c3ccc(O)cc3)N2C1=O`, the composite z-score is 1.46 in assay [1]; -0.151 in assay [2]; -0.295 in assay [3]; 1.33 in assay [5]; 0.301 in assay [6]; 0.753 in [7]. Also, the composite z-score in assay [8] was 1.47; in assay [9], 1.76; in assay [10], -0.261. For the same molecule, the z-score in assay [4] was -1.47 (inactive).
`NC(=O)NCC#Cc1ccc2c(c1)[C@]1(C(=O)N2)[C@H](C(=O)NC[C@H](O)c2ccccc2)[C@H]2C(=O)O[C@H](c3ccccc3)[C@H](c3ccccc3)N2[C@@H]1c1ccc(OCCO)cc1`: the composite z-score is 0.0395 in assay [1]; 0.72 in [2]; 0.879 in [3]; 0.566 in [5]; 0.0382 in assay [6]; -0.464 in assay [7]. For the same molecule, the composite z-score in assay [8] was 0.0489; in assay [9] it was -0.246; in assay [10], 1.04. Moreover, in [4], the z-score is 0.822 (inactive).
As for `COC(=O)[C@@]1(Cc2ccc(OC)cc2)[C@H]2c3cc(C(=O)N(C)C)n(C[C@H](O)CO)c3C[C@H]2CN1C(=O)c1ccccc1`, the composite z-score in assay [1] was 1.43; in assay [2], 1.76; in [3] it was 1.62; in assay [5], 0.376; in assay [6], 0.0885; in [7], -0.107. In addition, the composite z-score in assay [8] is 0.472; in [9], -1.18; in assay [10] it was 1.39. For the same molecule, the z-score in assay [4] is -0.872 (inactive).
As to `CCC(CC)C(O)C1C=CC2C(=O)N(c3ccccc3)C(=O)C2N1Nc1ccc(C(C)C)cc1` (stereo not given), the composite z-score in assay [1] was 1.23; in assay [2], 0.789; in assay [3] it was 0.948; in assay [5] it was 0.663; in assay [6], 1.17; in assay [7] it was 0.0407. The composite z-score is 0.932 in assay [8], -0.0563 in assay [9] and 0.916 in assay [10]. Also, in assay [4], the z-score is -0.0169 (inactive).
